This is part of a sample that, as a whole, favours compounds with a hit. Of some 79,000 tested, about 15% had one in any assay. A number with no mark means an inactive call. The source made the active and inactive calls. Rule as the data show it: active = growth inhibition above about 70%; inactive = the rest.
Legend:
[1] = NCI Yeast Anticancer Drug Screen. Data for the rad50 strain (AID 155);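 also: 0% = growth of vehicle-only cultures of the same strain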; conditions: S. cerevisiae rad50 strain growth inhibition, hits give high values
In short: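 Readout: growth inhibition relative to vehicle-treated cultures. Compound exposure was carried out in a genetically defined yeast strain deficient in DNA damage repair.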

[2] = NCI Yeast Anticancer Drug Screen. Data for the mec2-1 strain (AID 157); conditions: S. cerevisiae mec2-1 strain, hits give high values
In short: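 Yeast mec2-1 mutant treated with compound. Readout: growth inhibition vs vehicle controls.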

[3] = NCI Yeast Anticancer Drug Screen. Data for the sgs1 mgt1 strain (AID 161);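 also: 0% = growth of cultures given vehicle only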; conditions: S. cerevisiae sgs1 mgt1 strain, hits give high values
In short: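 Genetically altered yeast, compound exposure, growth inhibition relative to vehicle.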

[4] = NCI Yeast Anticancer Drug Screen. Data for the cln2 rad14 strain (AID 165);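 also: 0% = growth equal to vehicle treated cultures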; conditions: S. cerevisiae cln2 rad14 strain, hits give high values
In short: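 cln2 rad14 yeast strain; compound exposure; growth inhibition read vs vehicle controls.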

[5] = NCI Yeast Anticancer Drug Screen. Data for the bub3 strain (AID 167); conditions: S. cerevisiae bub3 mutant strain, hits give high values
In short: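 Readout: yeast growth inhibition, expressed relative to vehicle-only wells. The test organism is a mutant strain from a panel with lesions in DNA repair or checkpoint genes.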

[6] = NCI Yeast Anticancer Drug Screen. Data for the mlh1 rad18 strain (AID 175); conditions: S. cerevisiae mlh1 rad18 strain growth inhibition, hits give high values
In short: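 Yeast w/ defined DNA-repair lesions; compound exposure; growth vs vehicle controls → % inhibition.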

[7] = at 5.0 µM (retest, dose inferred, filed as 0.5)
[8] = at 50.0 µM (retest, dose inferred, filed as 5.0)

Row | Compound | growth inhibition [1, 7] | growth inhibition [1, 8] | growth inhibition ([1]; at 50.0 µM) | growth inhibition [2, 7] | growth inhibition [2, 8] | growth inhibition ([2]; at 50.0 µM) | growth inhibition [3, 7] | growth inhibition [3, 8] | growth inhibition ([3]; at 50.0 µM) | growth inhibition [4, 7] | growth inhibition [4, 8] | growth inhibition ([4]; at 50.0 µM) | growth inhibition [5, 7] | growth inhibition [5, 8] | growth inhibition ([5]; at 50.0 µM) | growth inhibition [6, 7] | growth inhibition [6, 8] | growth inhibition ([6]; at 50.0 µM)
1 | C/C(=N/NC(N)=S)c1ccc(Cl)cc1 | 9% | 94% (active) | 96.5% (active) | -17% | 89% (active) | 97.1% (active) | 5% | 93% (active) | 94% (active) | -10% | 92% (active) | 92.5% (active) | 41% | 94% (active) | 95.3% (active) | 8% | 96% (active) | 97.2% (active)
2 | N#CC(C#N)=Cc1c(O)ccc2ccccc12 | 15% | 76% (active) | 78.5% (active) | -2% | 45% | 51.3% | 2% | 32% | 66% | 18% | 48% | 61.2% | 10% | 62% | 68% | 19% | 81% (active) | 81.5% (active)
3 | C[CH2][Sn]([CH2]C)[O][Sn]([Cl])([CH2]C)[CH2]C | 51% | 96% (active) | 87.9% (active) | 35% | 97% (active) | 88.3% (active) | 37% | 97% (active) | 87.5% (active) | 19% | 91% (active) | 84% (active) | 39% | 96% (active) | 83.3% (active) | 75% (active) | 97% (active) | 86.7% (active)
4 | N#CC1CC[CH-]CC1.[Cl-].[Cl-].[Cl-].[Cl-].[Cl-].[Sb+5].c1ccncc1 | -1% | 98% (active) | 99.1% (active) | 3% | 100% (active) | 96.3% (active) | 5% | 99% (active) | 99.3% (active) | 11% | 99% (active) | 99.3% (active) | -1% | 99% (active) | 90.5% (active) | 3% | 99% (active) | 98.5% (active)
5 | CC(=O)Nc1ccc([As](O[As](c2ccc(NC(C)=O)cc2)c2ccc([N+](=O)[O-])cc2)c2ccc([N+](=O)[O-])cc2)cc1 (stereo not given) | 99% (active) | 100% (active) | 98.7% (active) | 99% (active) | 100% (active) | 99.7% (active) | 100% (active) | 99% (active) | 99.5% (active) | 99% (active) | 99% (active) | 99.3% (active) | 99% (active) | 99% (active) | 99.4% (active) | 99% (active) | 99% (active) | 99% (active)
6 | CC(=O)[O][Pb]([O]C(C)=O)([O]C(C)=O)[c]1ccccc1 | 71% (active) | 98% (active) | 90.5% (active) | 74% (active) | 99% (active) | 93.5% (active) | 86% (active) | 99% (active) | 93.6% (active) | 35% | 99% (active) | 89.2% (active) | 86% (active) | 99% (active) | 91.8% (active) | 91% (active) | 98% (active) | 91.2% (active)
7 | C[C@@H]1C[C@@H]([C@H](O)CC2CC(=O)NC(=O)C2)C(=O)[C@@H](C)C1 | 95% (active) | 99% (active) | 92% (active) | 98% (active) | 100% (active) | 93.6% (active) | 94% (active) | 99% (active) | 94.2% (active) | 98% (active) | 99% (active) | 90.7% (active) | 98% (active) | 99% (active) | 93.7% (active) | 93% (active) | 99% (active) | 92.1% (active)
8 | C(#C[PH+](c1ccccc1)c1ccccc1)c1ccccc1.C(#C[PH+](c1ccccc1)c1ccccc1)c1ccccc1.C(#C[PH+](c1ccccc1)c1ccccc1)c1ccccc1.[C-]#[O+].[C-]#[O+].[C-]#[O+].[Cr] | 29% | 35% | 83.2% (active) | 31% | 27% | 87% (active) | 14% | 17% | 86.8% (active) | 31% | 39% | 84.5% (active) | 44% | 39% | 88.2% (active) | 0% | 37% | 82.5% (active)
9 | CN(C)C(=S)Nc1nnc(NC23CC4CC(CC(C4)C2)C3)s1 | -1% | 61% | 96.7% (active) | -29% | 89% (active) | 96.2% (active) | 15% | 60% | 97.8% (active) | -22% | 94% (active) | 95.6% (active) | 3% | 96% (active) | 93% (active) | -2% | 48% | 97% (active)
10 | CCC[CH2][Sn]1([CH2]CCC)[O]CC(COc2c(Cl)cc(Cl)cc2Cl)[O]1 (stereo not given) | 94% (active) | 94% (active) | 91.2% (active) | 92% (active) | 92% (active) | 91.3% (active) | 97% (active) | 97% (active) | 90.2% (active) | 89% (active) | 89% (active) | 90% (active) | 89% (active) | 89% (active) | 92.5% (active) | 91% (active) | 91% (active) | 89.8% (active)
